SMILES strings stand for the structures. Screen size: about 53,000 compounds; about 900 (1.7%) showed an effect of 50% or more. The list comes from a sample in which strong results are over-represented; it also holds similar structures and randomly drawn compounds.

The test system of the assay is Mycobacterium tuberculosis. In words: Cornell - Phenotypic assay to identify agents that inhibit growth of Mycobacterium tuberculosis. Set-up: scale not given: direction of the effect not stated beside the values. It counts as functional. As to conditions: 10 mM as filed; unlikely as a test dose.
For the molecule `Cc1nc[nH]c1CNCc1cccnc1N(C)C1CCCCC1`, the “Percent Effect” value worked out at -125.1%.
With `O=S(=O)(NCCNc1ccc(-n2cccc2)nn1)c1cccs1`, the “Percent Effect” value was 107.8%.
For `CN(C)c1cccc(CNC(=O)Nc2ccc3[nH]nnc3c2)n1`, the “Percent Effect” value stood at 45.79%.
With `Cc1noc(C)c1CNC(=O)Nc1ccc(N2CCOC2=O)cc1` the figure was -58.42%.
In the case of `Fc1cccc(CN2CCC(c3noc(-c4ccccn4)n3)CC2)c1F`, the “Percent Effect” value stood at 10.24%.
For the molecule `O=S(=O)(c1ccc(F)c(F)c1)N1CCCC(c2nccs2)C1` (stereo not given), the “Percent Effect” value is recorded as -0.9721%.
Regarding `COCCN(C)C[C@H]1C[C@H](CO)CN(C(=O)c2ccn(C)c(=O)c2)C1`, the “Percent Effect” value amounted to 18.02%.
Turning to `Cn1cc(C2CCCN2C(=O)c2cn(-c3ccccc3)nn2)cn1` (stereo not given), the “Percent Effect” value is recorded as -26.03%.
With `Cc1cc2ccccc2n1CCC(=O)N1CCCC2(CC1)CNC(=O)O2` (stereo not given) the figure was -6.951%; with `Cc1cnn(CCNCc2ccc(OCc3csc(C)n3)cc2)c1`, 22%; with `COCC(=O)N(Cc1ccc2[nH]ccc2c1)C1CC1`, 26.94%.
The figure for `O=C(c1ccco1)N1CCC(n2nc(-c3ccco3)ccc2=O)CC1` is 11.6%; for `Cn1cc(CN2CCCCC2c2ccc(-c3cnn(C)c3)nc2)cn1` (stereo not given) it is 0.8308%.
On to `OCCn1nccc1C1CCN(CCOc2ccccc2Cl)CC1`, for which the “Percent Effect” value is -31.74%.
Consider `Cc1nn(C)c(N(C)C)c1CNCc1ccnc(N2CCOCC2)c1`, for which the “Percent Effect” value turned out to be 31.35%.
Turning to `Cc1csc(CNc2cnn(C(C)C)c2)n1`, the “Percent Effect” value is given as -3.592%.
The figure for `CCc1cccc(OCCN(C)C(=O)c2ccccc2NCC(=O)O)c1` is 10.74%; for `CC(C)c1ccc(C#N)c(N2CC(C)(C)[C@@](C)(O)C2)n1` it is 23.89%.
On to `CCc1ccc2c(C3CN(CC4CCC4)C3)ncn2c1.O=C(O)C(F)(F)F`, for which the “Percent Effect” value worked out at 77.11%.
With `Cc1cccc(NS(=O)(=O)c2ccc(C#N)nc2)c1C#N` the figure was 105.8%.
As to `Cc1ncccc1C(=O)Nc1cccc(C[S+](C)[O-])c1C` (stereo not given), the “Percent Effect” value is 11.87%.
For the molecule `Cc1nc(C)n(CC2CCCN(c3ncnc4ccsc34)C2)n1` (stereo not given), the “Percent Effect” value turned out to be 51.96%.
The figure for `COc1cc(N2C[C@H]3OCC[C@H]3[C@H](C(=O)N3CCCC3)C2)ncn1` is -33.02%; for `Cc1cc(C)nc(N2CCC(C(=O)O)(n3ccc(C(C)(C)C)n3)CC2)n1` it is 67%; for `Cc1cc(C(F)(F)F)nc(N2CCN3CCCC3C2)n1` (stereo not given) it is -50.74%.
On to `Cc1nnc(C2Cc3ccccc3CN2Cc2ncc(Cl)n2C)o1` (stereo not given), for which the “Percent Effect” value is -18.28%.
In the case of `CC(OCC1CC1)C(=O)Nc1ccn(Cc2ccccc2)n1` (stereo not given), the “Percent Effect” value was -1.057%.
Turning to `CCc1cnc(CN(C)C2CCN(CC3CCN(C(C)=O)CC3)C2)o1` (stereo not given), the “Percent Effect” value is 6.622%.
The figure for `COc1cccc(C2SCC(=O)Nc3ccsc32)c1OC` (stereo not given) is 25.58%; for `CCCN(CCO)S(=O)(=O)c1ccc2[nH]c(=O)[nH]c2c1` it is 11.31%; for `CC(CNC(=O)Nc1ccc(N(C)C)nc1)Cn1cccn1` (stereo not given) it is 53.74%.
Regarding `NC(=O)N1CCCN(Cc2cc(F)cc(Br)c2)CC1`, the “Percent Effect” value was found to be 17.84%.
Take `O=C1CCC(c2nc(C3CCN(C(=O)Cc4cccs4)CC3)no2)N1` (stereo not given): the “Percent Effect” value was determined as 57.39%.
Take `Cn1cc(CC(=O)N2CCCC(c3cc(C(F)(F)F)[nH]n3)C2)cn1` (stereo not given): the “Percent Effect” value was found to be -14.78%.
As to `COC(=O)c1ccc(C(=O)NCC(O)c2cccn2C)cc1` (stereo not given), the “Percent Effect” value is listed as 64.24%.

The values are drawn from ChEMBL document CHEMBL3988442, “University of Dundee, Small-Polar-MMV Screening Library” (2021).
